This is one part of the list. Active and inactive are the calls of the source.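 The calls were made as follows: active = compounds that slowed 12-hLO product formation enough to yield a measured IC50 potency; inactive = the rest.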
molecular target: Polyunsaturated fatty acid lipoxygenase ALOX12 (Homo sapiens) (UniProt P18054); assay: Cuvette-Based Assay for Inhibitors of 12-hLO (12-human lipoxygenase): 8HQ Series - Round 1; details: purified 12-hLO, cuvette UV 234 nm product formation
Protocol: Assay Provider: Holman, T.R., University of California, Santa Cruz Screening Center PI: Austin, Christopher P. Screening Center: NIH Chemical Genomics Center The enzyme activity of 12-hLO was determined by a direct measurement of product formation by monitoring the absorbance at 234 nm in a 2 mL cuvette. IC50 values of inhibitors were obtained by measuring the enzymatic rate at a variety of concentrations (Carroll et al, Segraves et al).
For control experiments, 2 mL of substrate buffer (10 uM arachidonic acid / 25 mM HEPES / 0.01% (v/v) Triton X-100, pH 8.0) was aliquoted in a cuvette with a magnetic stir bar. After equilibrium was ensured, an aliquot of inhibitor solvent was added (DMSO), and equilibrium was once again assured. The reaction was started by adding enzyme to the cuvette and the reaction was followed until completed. The inhibition experiments were performed as above, except the actual inhibitory compound was added instead of vehicle. To achieve an IC50, typically 5 concentrations of the inhibitor were studied. If the inhibitor concentration was constant, then five different reaction volumes were used. […] 3; No change in absorbance ensured. […] 5; No change in absorbance ensured. […]

Chain of Polyunsaturated fatty acid lipoxygenase ALOX12 (Homo sapiens) (P18054 whole entry, looked up): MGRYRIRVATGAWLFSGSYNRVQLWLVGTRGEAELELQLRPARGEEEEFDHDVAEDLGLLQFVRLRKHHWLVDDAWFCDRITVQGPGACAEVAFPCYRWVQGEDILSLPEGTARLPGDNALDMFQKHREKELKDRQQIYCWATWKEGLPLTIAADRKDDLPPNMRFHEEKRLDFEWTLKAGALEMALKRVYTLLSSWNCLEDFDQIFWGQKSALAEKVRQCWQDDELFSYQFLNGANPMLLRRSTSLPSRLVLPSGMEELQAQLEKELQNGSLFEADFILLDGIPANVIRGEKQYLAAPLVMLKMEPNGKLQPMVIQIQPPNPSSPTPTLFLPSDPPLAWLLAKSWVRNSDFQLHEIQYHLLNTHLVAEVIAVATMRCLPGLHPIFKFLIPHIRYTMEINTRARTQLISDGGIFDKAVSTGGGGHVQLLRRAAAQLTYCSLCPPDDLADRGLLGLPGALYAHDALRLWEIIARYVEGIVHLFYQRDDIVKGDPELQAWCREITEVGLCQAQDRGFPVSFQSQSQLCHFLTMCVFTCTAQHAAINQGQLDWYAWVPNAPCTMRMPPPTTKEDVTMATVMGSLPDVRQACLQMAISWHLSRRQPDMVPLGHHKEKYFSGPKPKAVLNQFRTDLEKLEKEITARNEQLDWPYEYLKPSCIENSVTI

Row | Compound | Potency
1 | CC(=O)NC(c1cccs1)c1cc(Cl)c2cccnc2c1O (stereo unspecified) | 1000 nM (active)

From PubChem BioAssay AID2163 (National Center for Advancing Translational Sciences (NCATS), 2009)
